Results on six compounds are retold here after PubChem BioAssay (NCATS).

Experiment [1] addresses Glucocorticoid receptor (Homo sapiens) (UniProt P04150). Kind of experiment: qHTS assay for small molecule agonists of glucocorticoid receptor signaling (AID 588532; active = well fitted curve in the direction sought with a large enough effect in the signal ratio, with a control signal flat; the % refers to the signal ratio;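 also: 100% = dexamethasone at 0.1 µM and 0% = DMSO only wells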). As to conditions: HeLa MMTV-bla, beta-lactamase ratio, agonist, 18 h; stronger effect = higher value; percent of dexamethasone control, DMSO zero. Put shortly: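 Quantitative HTS using CellSensor MMTV-bla HeLa cells in charcoal/dextran-treated serum; compounds tested up to 92 uM. After 18 h at 37 C, CCF4 dye reported reporter induction.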
For orientation: In qHTS, concentration-response curves come from the screen itself.

Experiment [2] can be described thus: qHTS assay for small molecule antagonists of peroxisome proliferator-activated receptor delta signaling (AID 588535; active = well fitted inhibition curve with a large enough effect in the signal ratio, with a control signal flat, not every such curve was filed as active; the % refers to the signal ratio;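 as to max response: cells co-treated with a PPAR-delta agonist as stimulator during compound exposure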). As to conditions: HEK293T PPARd-UAS-bla, beta-lactamase FRET ratio, 18 h; 460 nm channel. The method in brief: (§1)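 Antagonist-mode qHTS using GeneBLAzer PPAR-delta-UAS-bla HEK293T cells; compound exposure 18 hrs at 37 C over a titration. Ratiometric CCF4 fluorescence at 460/530 nm; concentration-response points fitted to the Hill equation.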

Experiment [3] concerns the target Peroxisome proliferator-activated receptor delta (Homo sapiens) (UniProt Q03181). Described as above. The following applies: HEK293T PPARd-UAS-bla, beta-lactamase FRET ratio, 18 h; series mostly up to 76.7 µM. The method in brief:
as §1

The target in experiment [4] is Peroxisome proliferator-activated receptor gamma (Homo sapiens) (UniProt P37231). Kind of experiment: qHTS assay for small molecule agonists of peroxisome proliferator-activated receptor gamma signaling (AID 588536; active = well fitted curve in the direction sought with a large enough effect in the signal ratio, with a control signal flat, not every such curve was filed as active; the % refers to the signal ratio). As to conditions: HEK293 PPARg-UAS-bla, beta-lactamase ratio, 16 h, percent of rosiglitazone response, DMSO as zero; series mostly up to 76.7 µM. Put shortly: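 Beta-lactamase reporter read-out: CCF4 fluorescence (ex 405, em 460/530 nm) after 2 h at RT. HEK293 GeneBLAzer cells were treated for 16 h at 37 C. Hill fits gave EC50 and efficacy versus 2 uM rosiglitazone (100%) and DMSO (0%).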
Chain of Peroxisome proliferator-activated receptor gamma (Homo sapiens) (P37231 whole entry, looked up): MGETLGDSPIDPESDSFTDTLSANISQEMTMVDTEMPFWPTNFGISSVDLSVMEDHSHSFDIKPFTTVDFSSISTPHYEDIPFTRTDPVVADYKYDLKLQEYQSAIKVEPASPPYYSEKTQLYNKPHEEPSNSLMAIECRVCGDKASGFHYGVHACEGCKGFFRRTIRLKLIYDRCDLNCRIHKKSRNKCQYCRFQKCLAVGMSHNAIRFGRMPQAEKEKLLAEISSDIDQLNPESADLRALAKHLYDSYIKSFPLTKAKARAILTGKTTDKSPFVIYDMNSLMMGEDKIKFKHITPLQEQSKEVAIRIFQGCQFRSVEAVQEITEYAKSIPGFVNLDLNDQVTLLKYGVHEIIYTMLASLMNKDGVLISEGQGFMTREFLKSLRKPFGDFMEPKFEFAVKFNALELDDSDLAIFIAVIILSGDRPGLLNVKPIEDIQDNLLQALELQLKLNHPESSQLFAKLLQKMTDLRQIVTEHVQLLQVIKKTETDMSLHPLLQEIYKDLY

Experiment [5] is described as follows: qHTS assay for small molecule agonists of retinoid X receptor alpha signaling (AID 588544). As to conditions: HEK293T RXRa-UAS-bla, beta-lactamase reporter, 18 h; 530 nm emission.
Experiment [6] is described as follows: qHTS assay for small molecule antagonists of retinoid X receptor alpha signaling (AID 588546; active = well fitted inhibition curve with a large enough effect in the signal ratio, with a control signal flat, not every such curve was filed as active; the % refers to the signal ratio;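 also: cells stimulated with 9-cis-retinoic acid as agonist; % is scaled to controls: 0 for no effect and ±100 for the full control effect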). The following applies: HEK293T RXRa-UAS-bla, beta-lactamase ratio, antagonist mode; measured here: W530 green channel, cytotoxicity proxy. The method in brief: (§2)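 Beta-lactamase reporter inhibition, read as CCF4 fluorescence ratio (ex 405, em 460/530 nm) after 2 h at RT. HEK293T UAS-bla cells, 2500/well, were stimulated with 9-cis-RA at 500 or 100 nM final alongside test compound for 18 h at 37 C.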

Experiment [7] concerns the target Retinoic acid receptor RXR-alpha (Homo sapiens) (UniProt P19793). Described as above. The following applies: HEK293T RXRa-UAS-bla, beta-lactamase ratio, antagonist mode. The method in brief:
as §2

The nature of experiment [8]: qHTS assay for small molecule activators of the p53 signaling pathway (AID 651743; active = well fitted activation curve with a large enough effect in the signal ratio, not every such curve was filed as active; the % refers to the signal ratio; also: % of control where 0% means no effect). As to conditions: HCT-116 p53RE-bla, beta-lactamase FRET ratio, 16 h; activation: stronger effect = higher value. Put shortly:
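A beta-lactamase reporter under p53 response element control, stably carried by HCT-116 cells, reported pathway activation. Test compounds were applied for 16 hours at 37 C, and fluorescence was measured 2 hours after adding the B/G FRET substrate.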

A short description of experiment [9]: qHTS assay for environmental chemicals that activate the Aryl hydrocarbon Receptor (AhR) signaling pathway (AID 651777). Also: % of control where 0% means no effect; nearly all actives have a fitted effect of over 15% in size. As to conditions: 1A2-DRE human hepatoma cells, luciferase, 24 h; activation: stronger effect = higher value. Put shortly: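 Reporter gene assay: hepatoma cells with DRE/CYP1A2-luciferase, 24 hr compound incubation at 37 C, 5% CO2, luminescence after One-Glo (30 min, RT).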

Experiment [10] addresses Peroxisome proliferator-activated receptor alpha (Homo sapiens) (UniProt Q07869). Put plainly: qHTS assay for small molecule agonists of the peroxisome proliferator-activated receptor alpha (PPARalpha) signaling pathway (AID 651778). Also: % of control where 0% means no effect. As to conditions: PathHunter PPARalpha complementation, chemiluminescence, 6 h; max response: stronger effect = higher value. The method in brief:
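Chemiluminescence from complemented enzyme reported PPARalpha activation in cells after 6 hr of compound treatment at 37 C. The detection reagent was incubated for 60 min at room temperature, and compounds were scored as agonists.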

Experiment [11] can be described thus: qHTS assay for small molecule agonists of the antioxidant response element (ARE) signaling pathway measured by Nrf2-dependant transcriptional activity (AID 720636; active = well fitted curve in the direction sought with a large enough effect in the repeat runs; an effect the other way counts as inactive or inconclusive;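 also: HepG2 cells with an ARE-driven luciferase reporter; % of control where 0% means no effect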). As to conditions: ARE-luc HepG2, Nrf2 luciferase reporter, 16 h; series mostly up to 92.4 µM. Put shortly:
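Nrf2-dependent transcription is measured in ARE-luc HepG2 cells: compound is applied for 16 hr at 37 C after a 6 hr attachment period, and luciferase activity is quantified by luminescence using ONE-Glo.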

Experiment [12] in a line: qHTS assay for small molecule agonists of the antioxidant response element (ARE) signaling pathway measured by Nrf2-dependant transcriptional activity - cell viability counter screen (AID 720653; active = well fitted curve in the direction sought with a large enough effect in the repeat runs; an effect the other way counts as inactive or inconclusive; also: % is scaled to controls: 0 for no effect and ±100 for the full control effect). The following applies: ARE-bla HepG2 viability, CellTiter-Glo ATP luminescence, 16 h; max response: stronger effect = lower value. The method in brief:
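Cytotoxicity counter screen: intracellular ATP quantified by CellTiter-Glo luminescence in the same ARE-bla HepG2 plates, after 16 h compound exposure and a 2 h beta-lactamase substrate step.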

Experiment [13] can be described thus: qHTS assay for cell viability of HEK293 cells (AID 743288). Also: % is scaled to controls: 0 for no effect and ±100 for the full control effect; nearly all actives have a fitted effect of over 50% in size. As to conditions: ATP luminescence (CellTiter-Glo), 18 h; max response: stronger effect = lower value. Put shortly: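 Steps: plate 2,000 parental HEK293 cells per well; incubate ≥5 h, 37 C; add compounds in DMSO; incubate 18 h, 37 C; add CellTiter-Glo; wait 30 min at room temperature; read luminescence.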
The nature of experiment [14]: qHTS assay for cell viability of the p53RE-bla HCT-116 cell line (AID 743292). Also: % is scaled to controls: 0 for no effect and ±100 for the full control effect; nearly all actives have a fitted effect of over 55% in size. As to conditions: p53RE-bla HCT-116 viability, ATP luminescence, 16 h; series mostly up to 95 µM. Put shortly:
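ATP-based luminescence, 16 h compound exposure at 37 C, p53RE-bla HCT-116 cells at 4,000/well.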

In experiment [15] the target is Nuclear receptor subfamily 1 group I member 2 (Rattus norvegicus) (UniProt Q9R1A7). Put plainly: qHTS assay for small molecule activators of the rat pregnane X receptor (rPXR) signaling pathway (AID 651751; call rule not given here; also: 0% is about no effect). The following applies: rPXR reporter cells, luciferase (One-Glo), 24 h.
Chain of Nuclear receptor subfamily 1 group I member 2 (Rattus norvegicus) (Q9R1A7 whole entry, looked up): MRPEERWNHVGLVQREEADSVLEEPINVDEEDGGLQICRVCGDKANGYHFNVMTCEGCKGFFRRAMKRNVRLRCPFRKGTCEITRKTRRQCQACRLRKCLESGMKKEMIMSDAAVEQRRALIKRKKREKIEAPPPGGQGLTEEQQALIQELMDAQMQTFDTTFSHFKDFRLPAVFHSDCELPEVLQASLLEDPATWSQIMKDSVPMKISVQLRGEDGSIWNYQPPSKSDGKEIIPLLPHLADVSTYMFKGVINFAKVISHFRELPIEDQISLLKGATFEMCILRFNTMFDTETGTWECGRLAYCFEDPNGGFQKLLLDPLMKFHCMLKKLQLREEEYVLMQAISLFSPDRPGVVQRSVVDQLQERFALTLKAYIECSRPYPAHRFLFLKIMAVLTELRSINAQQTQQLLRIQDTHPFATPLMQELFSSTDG
Experiment [16] can be described thus: qHTS assay for small molecule activators of the human pregnane X receptor (PXR) signaling pathway (AID 720659; call rule not given here; also: 0% is about no effect). As to conditions: DPX-2 HepG2 CYP3A4-luciferase, 24 h; series mostly up to 92.3 µM.
Experiment [17] deals with Vitamin D3 receptor (Homo sapiens) (UniProt P11473). Put plainly: qHTS assay for small molecule antagonists of vitamin D receptor signaling (AID 588541; calls by dose curve;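 also: receptor activated by calcitriol during compound treatment; % is scaled to controls: 0 for no effect and ±100 for the full control effect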). As to conditions: HEK293T VDR-UAS-bla, beta-lactamase ratio, antagonist mode; series mostly up to 76.7 µM. The method in brief:
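Antagonist-mode beta-lactamase reporter assay: HEK293T VDR-UAS-bla cells were exposed to titrated compound alongside 1-alpha,25-dihydroxyvitamin D3 at 3 nM final for 16 h. Values were normalized to the 50 nM agonist control and DMSO basal, with IC50 and efficacy from Hill equation fits.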

In experiment [18] the target is Thyroid hormone receptor beta (Homo sapiens) (UniProt P10828). Kind of experiment: qHTS assay for small molecule agonists of thyroid hormone receptor beta signaling (AID 588545; calls by dose curve). As to conditions: TR-UAS-bla GripTite HEK 293, beta-lactamase ratio, agonist mode, 18 h; series mostly up to 76.7 µM. Put shortly: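 In this cell-based screen, titrated compounds act on HEK 293 cells held in medium with 2% charcoal/dextran FBS, NEAA and pyruvate for 18 hrs at 37 C. Responses are expressed relative to T3 (10 nM) as 100% and basal DMSO as 0%.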
Chain of Thyroid hormone receptor beta (Homo sapiens) (P10828 whole entry, looked up): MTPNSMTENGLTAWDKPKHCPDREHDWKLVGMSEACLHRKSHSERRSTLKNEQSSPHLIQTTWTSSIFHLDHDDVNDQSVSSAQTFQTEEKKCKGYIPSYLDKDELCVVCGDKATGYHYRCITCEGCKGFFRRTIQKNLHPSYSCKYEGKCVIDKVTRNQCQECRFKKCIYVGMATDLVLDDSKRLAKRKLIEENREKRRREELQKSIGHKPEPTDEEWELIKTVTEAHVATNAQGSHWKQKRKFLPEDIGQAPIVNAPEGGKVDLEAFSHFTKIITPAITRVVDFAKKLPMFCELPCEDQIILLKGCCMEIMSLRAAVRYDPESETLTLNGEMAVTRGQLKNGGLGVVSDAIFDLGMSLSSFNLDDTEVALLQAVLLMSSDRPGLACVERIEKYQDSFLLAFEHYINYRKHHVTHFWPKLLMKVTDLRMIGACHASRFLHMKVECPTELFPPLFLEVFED

The target is the same in experiment [19]. Put plainly: qHTS assay for small molecule antagonists of thyroid hormone receptor beta signaling (AID 588547; active = well fitted inhibition curve with a large enough effect in the signal ratio, with a control signal flat, not every such curve was filed as active; the % refers to the signal ratio;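 also: cells stimulated with 0.4 nM T3 agonist during compound exposure; % is scaled to controls: 0 for no effect and ±100 for the full control effect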). The following applies: TR-UAS-bla HEK293, beta-lactamase ratio, antagonist mode, 18 h. The method in brief: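 Inhibition of T3-driven (0.4nM final) beta-lactamase reporter activity was measured over 0.59 nM to 92 uM compound after 18 h at 37 C. The cells were GripTite HEK293 TR-UAS-bla in charcoal/dextran-stripped serum, with CCF4 ratio read-out and IC50 from Hill fits.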

In experiment [20] the target is Vitamin D3 receptor (Homo sapiens) (UniProt P11473). Kind of experiment: qHTS assay for small molecule agonists of vitamin D receptor signaling (AID 588543; calls by dose curve;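 also: 0% = DMSO basal and 100% = reference agonist control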). The following applies: HEK293T VDR-UAS-bla, beta-lactamase ratio, 16 h; series mostly up to 76.8 µM. Put shortly: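 VDR-UAS-bla HEK293T cells, 2000/well, 2% charcoal-stripped FBS; compound titration 16 h at 37 C; CCF4 beta-lactamase ratio read. Normalized to 50 nM 1-alpha,25-dihydroxyvitamin D3 (100%) and DMSO; Hill fit gives EC50, efficacy.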
Chain of Vitamin D3 receptor (Homo sapiens) (P11473 whole entry, looked up): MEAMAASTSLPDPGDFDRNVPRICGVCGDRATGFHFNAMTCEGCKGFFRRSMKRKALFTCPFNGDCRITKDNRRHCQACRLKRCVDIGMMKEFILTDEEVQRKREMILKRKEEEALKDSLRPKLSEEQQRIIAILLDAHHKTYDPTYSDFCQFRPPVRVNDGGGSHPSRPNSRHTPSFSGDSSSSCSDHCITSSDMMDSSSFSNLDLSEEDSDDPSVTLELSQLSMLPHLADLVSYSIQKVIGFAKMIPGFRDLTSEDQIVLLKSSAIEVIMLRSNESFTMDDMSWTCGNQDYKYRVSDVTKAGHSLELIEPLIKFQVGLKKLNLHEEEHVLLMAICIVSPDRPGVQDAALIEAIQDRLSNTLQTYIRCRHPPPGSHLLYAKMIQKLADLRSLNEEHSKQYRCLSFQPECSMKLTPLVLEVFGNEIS

Molecules are shown by their SMILES. Inconclusive results are not listed. Calls of active or inactive are those of the source. Unless noted, calls follow the shape of the dose curve; as a rule, active = well fitted curve in the direction sought with a large enough effect; inconclusive = small, poorly fitted or top-dose-only effect, or another doubt; inactive = no such curve, though single readings can be large; an effect the other way counts as inactive or inconclusive.

Chain of Peroxisome proliferator-activated receptor alpha (Homo sapiens) (Q07869 whole entry, looked up): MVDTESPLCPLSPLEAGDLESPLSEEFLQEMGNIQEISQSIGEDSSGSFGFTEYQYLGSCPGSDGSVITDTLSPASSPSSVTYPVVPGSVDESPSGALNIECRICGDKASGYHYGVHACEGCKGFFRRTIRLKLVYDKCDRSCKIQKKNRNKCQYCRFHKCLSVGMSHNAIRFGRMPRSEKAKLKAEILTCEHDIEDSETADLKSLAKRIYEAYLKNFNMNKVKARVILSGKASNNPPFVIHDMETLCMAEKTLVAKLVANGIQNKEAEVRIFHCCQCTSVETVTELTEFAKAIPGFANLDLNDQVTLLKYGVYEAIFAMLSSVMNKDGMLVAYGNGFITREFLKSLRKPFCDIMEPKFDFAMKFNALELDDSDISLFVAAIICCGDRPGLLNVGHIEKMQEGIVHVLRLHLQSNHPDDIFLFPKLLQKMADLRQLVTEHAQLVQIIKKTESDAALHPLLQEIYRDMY
Chain of Glucocorticoid receptor (Homo sapiens) (P04150 whole entry, looked up): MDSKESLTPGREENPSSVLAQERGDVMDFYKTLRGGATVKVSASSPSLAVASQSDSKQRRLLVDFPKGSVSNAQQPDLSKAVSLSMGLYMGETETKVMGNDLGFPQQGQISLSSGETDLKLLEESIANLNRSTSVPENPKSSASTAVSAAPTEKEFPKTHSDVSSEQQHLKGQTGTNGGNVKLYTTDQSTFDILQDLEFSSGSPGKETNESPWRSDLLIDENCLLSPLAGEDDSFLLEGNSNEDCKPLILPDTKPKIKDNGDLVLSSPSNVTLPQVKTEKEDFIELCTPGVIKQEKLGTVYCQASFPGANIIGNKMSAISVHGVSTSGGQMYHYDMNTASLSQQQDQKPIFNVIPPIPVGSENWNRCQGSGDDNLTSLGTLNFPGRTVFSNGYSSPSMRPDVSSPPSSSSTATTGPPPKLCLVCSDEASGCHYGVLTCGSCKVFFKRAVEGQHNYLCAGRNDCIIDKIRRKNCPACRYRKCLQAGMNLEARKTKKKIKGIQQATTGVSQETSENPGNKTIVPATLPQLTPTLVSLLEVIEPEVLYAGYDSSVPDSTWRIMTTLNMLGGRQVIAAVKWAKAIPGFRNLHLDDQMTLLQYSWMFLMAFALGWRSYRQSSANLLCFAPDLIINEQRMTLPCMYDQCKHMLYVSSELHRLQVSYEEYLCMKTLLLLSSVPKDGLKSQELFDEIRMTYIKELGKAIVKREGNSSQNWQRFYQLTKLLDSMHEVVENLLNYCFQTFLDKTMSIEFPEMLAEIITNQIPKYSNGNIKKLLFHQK
Chain of Peroxisome proliferator-activated receptor delta (Homo sapiens) (Q03181 whole entry, looked up): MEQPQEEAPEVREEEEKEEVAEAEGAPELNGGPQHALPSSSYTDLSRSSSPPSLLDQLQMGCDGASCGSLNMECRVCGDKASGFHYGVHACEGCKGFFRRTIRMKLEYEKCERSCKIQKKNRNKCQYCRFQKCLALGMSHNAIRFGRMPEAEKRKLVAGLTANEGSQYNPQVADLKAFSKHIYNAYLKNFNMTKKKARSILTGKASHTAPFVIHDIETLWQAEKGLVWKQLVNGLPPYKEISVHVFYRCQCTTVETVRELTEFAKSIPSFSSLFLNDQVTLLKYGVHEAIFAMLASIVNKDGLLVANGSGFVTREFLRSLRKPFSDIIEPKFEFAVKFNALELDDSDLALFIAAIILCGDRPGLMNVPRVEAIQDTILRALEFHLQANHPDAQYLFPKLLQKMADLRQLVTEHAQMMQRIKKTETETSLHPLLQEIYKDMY
Chain of Retinoic acid receptor RXR-alpha (Homo sapiens) (P19793 whole entry, looked up): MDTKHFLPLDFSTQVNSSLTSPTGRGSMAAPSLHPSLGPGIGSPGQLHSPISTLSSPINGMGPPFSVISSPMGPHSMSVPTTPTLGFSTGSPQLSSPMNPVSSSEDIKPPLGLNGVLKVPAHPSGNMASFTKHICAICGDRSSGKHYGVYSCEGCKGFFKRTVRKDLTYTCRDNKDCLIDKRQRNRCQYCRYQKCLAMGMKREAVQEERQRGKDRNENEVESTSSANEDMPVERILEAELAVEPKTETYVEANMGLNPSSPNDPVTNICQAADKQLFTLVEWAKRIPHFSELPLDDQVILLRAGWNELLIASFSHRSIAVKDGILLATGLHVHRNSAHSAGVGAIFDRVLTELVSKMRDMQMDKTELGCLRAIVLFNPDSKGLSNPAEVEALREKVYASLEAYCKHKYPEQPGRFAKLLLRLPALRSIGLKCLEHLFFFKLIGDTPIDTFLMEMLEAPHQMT

On to `NC(=O)Cc1cccc2ccccc12`, for which the figures for the activation in experiment [1], in [8] and in experiment [9] were -1.98% (inactive), 1.36% (inactive) and 4.55% (inactive), respectively. Besides, the max response in [2] is 36.8%; in experiment [5] it was -2.89%; in experiment [6], 0.786%; in experiment [7], -14.7% (inactive); in experiment [10], -0.179% (inactive); in [12], -4.7% (inactive). For the same compound, the max response is -7.9% (inactive) in [13] and -0.261% (inactive) in [15]. Besides, the Potency entry in experiment [3], in experiment [11] and in [14] was “inactive” in each case. Besides, the outcome in experiment [4] and in experiment [16] was inactive.

On to `Cc1ccc(N)c(S(=O)(=O)O)c1`, for which the values for the activation in experiment [1] and in experiment [9] were -5.18% (inactive) and 8.24% (inactive), respectively. The max response is 11.7% in [2]; -0.582% in [5]; 1.46% in experiment [6]; -14.4% (inactive) in experiment [7]; -5.19% (inactive) in experiment [10]; -14.4% (inactive) in experiment [12]. In addition, the max response is -6.79% (inactive) in experiment [13] and 3.5% (inactive) in [15]. Besides, the Potency result in experiment [3], in [17], in experiment [18] and in experiment [14] was “inactive” throughout. The outcome in experiment [4] and in [16] was inactive. Besides, in [19], the activity change % (negative = inhibition) was -15.2% (inactive).

`C=C(C)C(=O)OCC(CC)(COC(=O)C(=C)C)COC(=O)C(=C)C`: the activation in experiment [1] is 3.82% (inactive); in experiment [8], -3.72% (inactive); in [9], -0.628% (inactive). Also, the max response in experiment [2] was 9.24%; in experiment [5], -12.4%; in experiment [6], -6.08%; in [7], 13.1% (inactive); in [10] it was -3.37% (inactive); in [12] it was -12% (inactive). The max response is -15.9% (inactive) in experiment [13] and -1.04% (inactive) in experiment [15]. Further, the Potency result in experiment [3], in experiment [18], in [11] and in [14] was “inactive” in each case. Also, the result in experiment [4] and in experiment [16] was inactive.

Consider `CC(=O)c1c(C)c([N+](=O)[O-])c(C(C)(C)C)c([N+](=O)[O-])c1C`, for which the values for the activation in [1], in experiment [8] and in experiment [9] were 3.65% (inactive), 6.99% (inactive) and 0.439% (inactive), respectively. Moreover, the max response in [2] was -16.8%; in experiment [5], -17.8%; in experiment [6] it was -24%; in experiment [7], -4.43% (inactive); in experiment [12] it was -1.24% (inactive); in experiment [13], -8.24% (inactive). Besides, the Potency result in experiment [3], in experiment [17], in [18], in [11] and in experiment [14] was “inactive” throughout. The result in experiment [4] and in [20] was inactive. The activity change % (negative = inhibition) in experiment [19] was 11% (inactive).

`CCOCCOCCOC(C)=O`: the activation is -7.35% (inactive) in [1], 1.91% (inactive) in experiment [8] and -0.223% (inactive) in [9]. For the same compound, the max response in experiment [2] is 31.4%; in experiment [5] it was 0.881%; in experiment [6] it was -12.8%; in experiment [7] it was 7.1% (inactive); in experiment [10] it was 0.0175% (inactive); in experiment [12], 2.87% (inactive). Besides, the max response is 0.368% (inactive) in experiment [13] and 0.7% (inactive) in experiment [15]. In addition, the Potency result in [3], in experiment [17], in experiment [18], in experiment [11] and in experiment [14] was “inactive” each time. Moreover, the outcome in [4], in [20] and in experiment [16] was inactive. The activity change % (negative = inhibition) in [19] was 14% (inactive).

As to `CC1(C)C(=O)NC(=O)N1CO`, the activation in experiment [1] was -5.05% (inactive); in [8] it was -0.511% (inactive); in experiment [9] it was 1.93% (inactive). Besides, the max response is 11.7% in experiment [2]; -10.3% in [5]; -6.79% in experiment [6]; -4.89% (inactive) in experiment [7]; -1.57% (inactive) in experiment [10]; -2.23% (inactive) in experiment [12]. Also, the max response in experiment [13] was -2.85% (inactive); in experiment [15], 1.33% (inactive). Also, the Potency entry in experiment [3], in experiment [17], in experiment [18], in experiment [11] and in experiment [14] was “inactive” throughout. Besides, the result in [4], in experiment [20] and in [16] was inactive.
